Screens deposited in PubChem BioAssay by University of Kansas High Throughput Screening Laboratory.
mHTT-CaM PPI inh – mutant huntingtin-calmodulin interaction inhibitors – biochemical, AlphaScreen, primary screen | P42858 | hit rate 3.6% among 190,000 | AlphaScreen His-mHTT/GST-CaM binding, luminescence | inhibition, % at 15 µM;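 further: 0% = both proteins with DMSO and 100% = one protein alone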
Pf apPOL block – Pf-apPOL inhibitors, biochemical, fluorescence; Plasmodium falciparum apicoplast DNA polymerase (apPOL); Recombinant Pf-apPOL, molecular beacon fluorescence, 1.5 h; inhibition, % at 10 µM; hit rate 0.25% among 210,000; AID 1794808, 2022
An asterisk follows results filed as active; i = inactive; x = no result given; ! = not confirmed by another sample. Compounds with a hit are over-represented: about 3.5% of the library has one in this group of screens. No stated cut-off is given here; in the data, active means inhibition above about 50%; inactive means the rest.

SMILES	mHTT-CaM PPI inh	Pf apPOL block
COc1ccc(C2Nc3ccccc3C(=O)N2Cc2ccco2)cc1COc1ccc(Cl)cc1 (stereo unspecified)	55.0*	7.9
COc1ccc(Br)cc1/C=C1\N=C(c2ccc(Cl)c([N+](=O)[O-])c2)OC1=O	-6.0	3.6
COc1ccc2c(c1)CN(c1ccc(C)cc1)CO2	53.0*	0.1
O=C(NCCOc1ccc(-c2ccccn2)nn1)c1ccco1	100.3*	-8.8
Cc1ccc(OCC(=O)N2CCN(c3nc(CN4CCCCC4)cs3)CC2)cc1	38.4	0.8
S=c1[nH]cc(-c2ccc(Cl)cc2)o1	x	5.2
CC1CCN(CC(=O)N2N=C(c3ccc(F)cc3)CC2c2cccn2C)CC1 (stereo unspecified)	51.8*	-1.4
CC(=O)Nc1cc(C(=O)O)cc(N)c1Cl	-5.3	5.6
O=C(Oc1ccccc1N1CCOCC1)c1ccco1	x	-5.4
COCCNC(=O)C1COC2(CCC(C)CC2)N1C(=O)c1cccc(F)c1 (stereo unspecified)	2.1	1.6
Cc1ccc(C(=O)N2CCc3[nH]nc(C(=O)NC4CCCCC4)c3C2)cc1	32.4	-1.0
CC(C)(C)OC(=O)COc1ccc2c(c1)OC(=Cc1ccccc1)C2=O	12.1	-0.9
COc1cc(C(CCN2CCCC(C)C2)c2c(OC)cc(OC)c3c(-c4ccccc4)cc(=O)oc23)cc(OC)c1OC (stereo unspecified)	87.2*	-9.0
Cc1cc(NC(=O)N2CCc3cn(C)c4cccc(c34)C2)ccc1Br	3.8	-3.6
CCn1cc(/C=C2\C(=O)NC(=O)N(c3ccc(Br)cc3)C2=O)c2ccccc21	11.0	-4.7
COc1cc2c(cc1OC)C(c1cccc([N+](=O)[O-])c1)N(C(=O)CCC(=O)O)CC2 (stereo unspecified)	4.5	-3.1
Cc1nc(N2CCN(c3ccccn3)CC2)c2c3c(sc2n1)CCC3	-13.4	-4.2
C=CCNC(=O)c1c[nH]c2ccc(S(=O)(=O)N(C)c3ccc(Cl)cc3)cc2c1=O	53.0*	-14.7
CC(C)CC(=O)NC1CCN(c2ccccc2)C1=O (stereo unspecified)	-11.2	-3.4
CC(C)c1ccc(/C=C2\C(=O)Nc3ccc(Br)cc32)cc1	19.0	-0.1
O=S(=O)(Nc1ccc(Nc2ccccc2)c(NS(=O)(=O)c2ccccc2)c1)c1ccccc1	62.9*	-1.8
COc1ccc(N2CCN(C(=O)CN(C)S(=O)(=O)c3ccc(Cl)cc3)CC2)cc1	16.8	88.7*
Cn1c(Cl)cnc1C1CC(=O)c2cc(Cl)ccc2O1 (stereo unspecified)	16.0	0.4
C1=C(c2ccc3c(c2)c2c4n3CCNC4CCC2)CCC1 (stereo unspecified)	55.0*	1.9
COc1ccc(C2Nc3ccccc3C(=O)N2c2ccc(F)cc2)cc1Cn1cc([N+](=O)[O-])cn1 (stereo unspecified)	12.0	2.3
SMILES	mHTT-CaM PPI inh	Pf apPOL block
COc1ccccc1[C@@H]1C(c2cccc(C)c2)=NN(c2ccc(Br)cc2)[C@H]1C(=O)N1CCOC1=O	-15.5	-8.8
COc1ccc(NC(=O)c2ccc(OC)c(OC)c2)cc1OC	6.4	-9.8
CCCCCCN1C[C@H](n2cc(C3CC3)nn2)[C@@H](O)C[C@@H]1c1ccc(OC)cc1	97.9*	-2.6
O=C(c1ccsc1)N1CCCN(C2CCN(Cc3ccc(F)cc3)C2=O)CC1 (stereo unspecified)	18.7	-1.3
O=C(c1ccsc1)N1CCC(Nc2cccnc2)C1 (stereo unspecified)	-0.2	-1.7
Cc1ccc(C(=O)N2CCC(CCNS(=O)(=O)c3ccc(Cl)cc3)CC2)cc1	26.4	-3.0
CCOC(=O)CCc1c(C)n[nH]c1C	-0.6	-1.2
O=c1cc(-c2ccccc2Cl)oc2ccc([N+](=O)[O-])c(O)c12	5.1	-5.0
CCn1ccc(C(=O)N2CCCC2c2nc(-c3cccc(Cl)c3)no2)n1 (stereo unspecified)	10.1	-2.9
c1ccc2c(c1)OCC(c1csc3ncnc(N4CCOCC4)c13)O2 (stereo unspecified)	-0.6	-10.2
O=C1Nc2ccc(Cl)cc2/C1=C/c1ccc(Cl)cc1	35.0	1.4
COc1ccc(-n2nc(C(=O)N3CCCCCC3)c3ccccc3c2=O)cc1	0.0	-3.3
COc1ccc(F)cc1S(=O)(=O)n1ccnc1C	-10.1	-7.3
O=S(=O)(c1ccc(Br)cc1)C(F)(F)F	-7.0	0.8
COc1ccc(C(=O)N2CCN=C2N2CCN(c3cccc(Cl)c3)CC2)cc1	85.0*	-0.5
CSc1ccccc1NC(=O)Cn1cnc([N+](=O)[O-])n1	0.0	5.8
Cc1cc(=O)n(CC(=O)Nc2ccccc2)c(N2CCCCC2)n1	-15.0	-1.7
CCOc1ccc(Nc2nc(-c3ccccn3)cs2)cc1	99.0*	-3.0
COc1ccccc1CN1CCc2nc(Nc3ccccc3OC)ncc2C1	20.7	-0.9
CCOC(=O)N1CCN(C(=O)COc2cccc(C)c2C)CC1	-5.8	1.2
CC(=O)N(C)CC(=O)N1N=C(c2ccc(C)c(C)c2)CC1c1ccc(F)cc1 (stereo unspecified)	38.9	-0.5
Cc1ccc(N2CCN3c4ccccc4CC(C(=O)N4CCSCC4)C3C2)cc1 (stereo unspecified)	57.6*	-1.0
Cc1ccc(C(=O)N2CCC(CCNS(=O)(=O)c3ccc(F)c(Cl)c3)CC2)cc1	61.9*	-0.3
Cc1ccc2c(c1)/C(=C/c1ccccc1Cl)C(=O)N2	16.0	-3.1
Cc1cc2n(n1)CCCN2C(=O)CCC(=O)N1CCN(Cc2ccccc2)CC1	28.0	0.6
SMILES	mHTT-CaM PPI inh	Pf apPOL block
COCCN=C1Nc2ccccc2NC12CCCN(C(=O)CCc1c[nH]c3ccccc13)C2 (stereo unspecified)	70.8*	-2.9
O=C(Nc1ccc([N+](=O)[O-])cc1Cl)c1cc2ccccc2o1	-0.7	2.1
Cn1ccc2c(-c3ccc4[nH]ccc4c3)cc3c(c21)C1CCC3O1 (stereo unspecified)	55.9*	0.0
COc1cccc(-c2nc(C3CCN(C(=O)Cc4c[nH]c5ccccc45)CC3)no2)c1	65.1*	-3.1
O=C(NCc1ccccc1)N1CCC2(CC1)Nc1ccccc1-n1cccc12	71.2*	-1.7
Cn1ccc2c(-c3cccc4ccccc34)cc3c(c21)C1CCC3O1 (stereo unspecified)	29.7	-2.0
Cc1ccnc(NC(=O)C2c3ccccc3C(=O)N3CCc4ccccc4C23)c1 (stereo unspecified)	31.0	-2.2
COc1ccc(Cl)cc1N(CC(=O)N(Cc1ccccc1)Cc1ccccc1)S(C)(=O)=O	64.9*	-5.8
Cc1c(-c2ccc(C3NC(C(=O)O)CS3)o2)cccc1[N+](=O)[O-] (stereo unspecified)	52.0*	-2.9
O=[N+]([O-])c1ccc(N2CCOCC2)cc1SCc1ccco1	24.5	-5.7
COc1cc(O)c(C(CC(=O)N2CCN(c3ccccc3)CC2)c2ccc3c(c2)OCO3)c(OC)c1 (stereo unspecified)	61.8*	-0.4
CCCC(=O)N1CCCC1c1nc2cc(-c3ccccc3F)ccc2o1 (stereo unspecified)	13.2	-1.0
O=C1c2ccccc2-c2onc3ccc(N4CCOCC4)c1c23	17.0	-0.7
O=S(=O)(NC1CCCCC1)c1ccc2[nH]c3c(c2c1)CCCCC3	95.5*	-3.0
CCOc1ccc(N=c2scc(-c3ccc(Cl)s3)n2CCCO)cc1	35.0	-1.8
Oc1ccc2ccccc2c1SSc1c(O)ccc2ccccc12	100.3*	-0.4
CC(C)(C)N=C1Nc2ccccc2CNC12CCN(C(=O)Cc1ccccc1)C2 (stereo unspecified)	24.7	-3.5
CC1=NN(c2ccccc2)C(=O)/C1=C/c1ccc(-c2ccccc2Cl)o1	8.0	-2.4
